From ChEMBL document CHEMBL3988442, “University of Dundee, Small-Polar-MMV Screening Library” (2021)
The campaign covered roughly 38,000 compounds. About 1,200 (3.2%) showed an effect of 50% or more. The median lay at about -58%. Only a selection was taken, and strong results are over-represented in it overall.

system: Plasmodium falciparum; assay: Calibr Malaria Delayed Death Assay SOP; format: functional, organism-based; set-up: scale not given: in the data most compounds retested in dose-response had high values; details: concentration 4.99e-06 (unit not given; other assays of the set use mol/L)

SMILES | Percent Effect
Cc1nc(C2CCNCC2)cc(N(C)Cc2cc3cc(F)ccc3[nH]2)n1 | 75.18%
CN(C)[C@@H]1CCN(C(=O)c2ccccn2)[C@H]1Cc1ccncc1 | -71%
COCCCN1CC2(CCCN(c3ncc(Cl)cc3F)C2)CCC1=O (stereo not drawn) | -81.54%
Cc1nccn1-c1ccc(=O)n(CCNC(=O)c2ccccn2)n1 | -133.3%
CN(Cc1ncc(C(C)(C)C)o1)CC1CCCN1c1cccnn1 (stereo not drawn) | 79.78%
CN(C)c1nc2sc(C(=O)N3CCNC(=O)CC3)cc2s1 | -35.45%
Clc1snnc1CN1CCN(c2nccs2)CC1 | -49.26%
CC(C)N(C)C(=O)C1=NOC2(CCN(C(=O)c3ccnnc3)C2)C1 (stereo not drawn) | -187.4%
O=C1CN(C(=O)c2cccc(C(F)(F)F)c2)CC(O)CN1CC1CC1 (stereo not drawn) | -23.92%
CCn1cc(NC(=O)NCC(C)N(C)C)cn1 (stereo not drawn) | -90.57%
CNC(=O)N1CCC2(CC1)c1ncc(-c3cccc(F)c3)n1CCN2C.O=C(O)C(F)(F)F | -80.59%
COc1ccc2c(ccn2CC(=O)NC[C@@H]2CCCN3CCCC[C@H]23)c1 | -61.04%
CN(Cc1nnc(C2CC2)n1C)S(=O)(=O)c1ccccc1F | -15.64%
COc1ccccc1N1CCC(N2CCOCC(CO)C2)CC1 (stereo not drawn) | 27.34%
Cc1nc(C2CCCN(C(=O)c3cc(-c4ccccc4)[nH]n3)C2)no1 (stereo not drawn) | -103.7%
Cc1cccc(CCC(=O)Nc2ccnn2C2CCS(=O)(=O)C2)c1 (stereo not drawn) | -75.57%
CS(=O)(=O)CCCNc1cccc(COC2CCCCC2)c1 | -119.3%
Cc1ccc(C(=O)N2CCc3nc4c(C)csc4c(=O)n3CC2)cn1 | -115%
Cc1ccc(C)c(S(=O)(=O)NC(=O)c2cccc3c2OCCO3)c1 | -117.7%
CN1CCN([C@@H]2CCN(Cc3cccc(-n4cccn4)c3)C[C@H]2O)CC1 | -47.29%
CCn1ccnc1CN(C)C1CCCN(CCc2ccccc2)C1 (stereo not drawn) | 76.22%

SMILES | Percent Effect
O=C(C1CCOCC1)N1CC[C@@H](N2CCOCC2)[C@@H]1Cc1ccccc1 | 3.107%
Cc1cc(C)cc(C(=O)N2CCCN(CC(N)=O)CC2)c1 | -30.23%
CNS(=O)(=O)C1CCN(c2cc(C(C)C)nc(C(C)C)n2)C1 (stereo not drawn) | -29.56%
Cc1cc(NC(=O)NC2CCN(C(C)C)CC2)c2ncccc2c1 | 79.09%
COc1cccc(CNCc2ccccc2Cl)c1O | 76.29%
COc1nccnc1-c1cc(NC2CCNCC2)nc2[nH]ccc12 | -131.1%
CNc1nc2ncc(Cl)cc2cc1C#N | -168.4%
Cc1cc(CN2CCC(CNS(=O)(=O)c3c(C)noc3C)CC2)c(C)o1 | 26.64%
Cc1cc(C)n(CC2CCCN2CC(=O)N(C)CCC#N)n1 (stereo not drawn) | -49.25%
COc1cc(C#N)ccc1OC12CCCN(CC1)C2 (stereo not drawn) | -68.61%
Cc1cc(CN2CCC(CNS(=O)(=O)c3ccc(C)s3)CC2)c(C)o1 | 87.35%
Cn1cc(CN2CCCC23CCN(C(=O)c2ccsc2)CC3)cn1.O=C(O)C(F)(F)F | -0.2713%
CN(Cc1ccccc1)CC1CC2(CO1)CN(c1nncs1)C2 (stereo not drawn) | -3.819%
CSc1ccc(-c2nc(CN3C[C@@H](C)NC[C@@H]3C)c(C)o2)cc1 | -63.77%
COC(=O)CC(c1ccc(O)c(Cl)c1)c1oc(C)cc(=O)c1O (stereo not drawn) | -28.31%
O=C(c1ccc(-n2cccc2)c(F)c1)N1CCCN2CCCC2C1 (stereo not drawn) | 6.651%
CC(C)CN1C(=O)C2(CCN(Cc3ccsc3)C2)c2ccccc21.O=C(O)C(F)(F)F (stereo not drawn) | -33.32%
CC(C)CCn1cc(C(=O)NC2CCS(=O)(=O)C2)c2ccccc2c1=O (stereo not drawn) | -89.43%
CCN1CCC2(CC1)CC(NC(=O)N(C)C)c1cc(C)ccc12.O=C(O)C(F)(F)F (stereo not drawn) | -8.453%
CC(C)Oc1cc(N2C[C@H](C3CC3)[C@@H](N)C2)nc(N)n1 | -219.2%
NC(=O)CCC1CCCN(c2ccc3c(Cl)ccnc3c2F)C1 (stereo not drawn) | -15.33%

SMILES | Percent Effect
COC(=O)CCCC(=O)N1CCCCC1c1ccc(F)cc1 (stereo not drawn) | -184.4%
Cn1nnc2c1C(COCC1CC1)CN(C(=O)Cc1cccs1)C2 (stereo not drawn) | -35.42%
CCOc1cccc(C(C)NCc2ccc(OC)c(OC)c2OC)c1 (stereo not drawn) | 77.1%
CN(Cc1ccco1)C[C@@H]1OC[C@H]2CN(Cc3nccs3)CC[C@H]21.O=C(O)C(F)(F)F.O=C(O)C(F)(F)F | -54.97%
Cc1cnc(N2CCC3(CCCN(c4ncc(F)cn4)C3)C2)nc1 (stereo not drawn) | -149.1%
Cn1c(CN2CCOCC2)cc(=O)c(O)c1CN1CCOCC1 | -232.2%
COCCN1CCN(Cc2c(C)noc2C)Cc2ccc(C)nc21.O=C(O)C(F)(F)F.O=C(O)C(F)(F)F | -62.13%
O=C(N1CCSCC1)C1(O)Cc2ccccc2C1 | -49.25%
COCCn1ccnc1C1CCCN(c2cc(OC)nc(N)n2)C1 (stereo not drawn) | -62.62%
CSC(C)(C)CNC(=O)NC1CCN(CC2CC2)C1 (stereo not drawn) | -39.54%
O=C(Nc1cnn(COc2ccc(F)cc2Cl)c1)C1CC1 | 66.71%
Cc1cnccc1N1CCN(C[C@]2(O)CCCN3CCCC[C@@H]32)CC1 | 73.88%
Fc1ccc(C2(CNC3=NCCN3)CCCC2)cc1.I | 83.26%
O=C(O)C(F)(F)F.O=C(c1c[nH]cn1)N1CCC(F)(F)C2(CCN(c3cccc(F)c3)C2)C1 (stereo not drawn) | 85.76%
O=c1cc(CN(Cc2ccco2)C2CC2)nc2ccc(Br)cn12 | -50.29%
CCCn1nnc(NCc2cc(Br)cc(Br)c2OC)n1 | -108.1%
O=c1c2ccccc2nc2n1C(CSc1ccc(Cl)cc1Cl)CN2 (stereo not drawn) | -150.5%
CCn1nc2c(cc1=O)CN(c1ncnc3sccc13)CC2 | 2.158%
CCCC(=O)N1CCC(N2CC[C@@](O)(CCOC)[C@H](C)C2)CC1 | -32.76%
CCCC(O)CN1CCC(=O)N(CC)Cc2cc3c(cc21)OCO3 (stereo not drawn) | -23.81%
CC1CCN(CCCNS(=O)(=O)Cc2ccccc2F)CC1 | 25.53%
